Most compounds without a hit are left out; they make up all but 7.5% or so of the library.
SMN2 splice up: qHTS Assay for Enhancers of SMN2 Splice Variant Expression; HEK293 SMN2-luciferase splicing reporter, luminescence, 30-36 h; Potency, µM (highest dose often 46.1 µM), for the others: top-dose activity change, positive = activation, actives largely listed as activators; 210,000 tested, 2.8% active; AID 1458, 2008; further: % of control where 0% means no effect; nearly all actives have a fitted effect of over 55% in size
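qHTS luciferase splicing reporter: luminescence rises when SMN2 exon 7 is included in transfected HEK293 cells. Compound exposure lasted 30-36 h at 37C, with 4.5 mM final sodium butyrate as control, followed by a ONE-Glo read.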
ELG1 genotox: qHTS screen for small molecules that induce genotoxicity in human embryonic kidney (HEK293T) cells expressing luciferase-tagged ELG1; HEK293T ELG1-luciferase reporter, luminescence, 16 h; Potency, µM (titrated, usually from 46 µM), for the others: top-dose activity change, positive = activation, usual class: activators; 330,000 tested, 1.3% active; further: % of control where 0% means no effect; nearly all actives have a fitted effect of over 60% in size
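After overnight (16 hr) compound treatment at 37 °C, ELG1-luciferase HEK293T cells were lysed with ONE-Glo; luminescence quantified 30 min later at room temperature.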
Rab9 promoter act: qHTS Assay for Rab9 Promoter Activators | 320,000 tested, 2.8% active | Potency, µM (titrated, usually from 9.22 µM), inactives show at the highest dose activation, negative = inhibition, hits mostly activators | Huh7 Rab9 promoter-luciferase reporter, luminescence, 24 h; further: % of control where 0% means no effect; nearly all actives have a fitted effect of over 60% in size
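Quantitative HTS format; Huh7 Rab9-luciferase reporter cells (1500/well) receive compound 2 h post-plating, incubate 24 h at 37 °C, then get luciferase reagent for 10 min before luminescence reading.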
FLuc counter: qHTS profiling assay for firefly luciferase inhibitor/activator using purifed enzyme and Km concentrations of substrates (counterscreen for miR-21 project). Luciferin 4-monooxygenase (Photinus pyralis), P08659. purified FLuc, Km substrates, luminescence inhibition. Potency, µM (series often up to 57.5 µM), for the others: at the highest dose activity change, negative = inhibition, hits mostly inhibitors. 360,000 tested, 6.9% active;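 further: plate controls were vehicle for no effect and reference inhibitor for full effect; nearly all actives have a fitted effect of over 55% in size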
Target sequence (P08659 whole entry, looked up): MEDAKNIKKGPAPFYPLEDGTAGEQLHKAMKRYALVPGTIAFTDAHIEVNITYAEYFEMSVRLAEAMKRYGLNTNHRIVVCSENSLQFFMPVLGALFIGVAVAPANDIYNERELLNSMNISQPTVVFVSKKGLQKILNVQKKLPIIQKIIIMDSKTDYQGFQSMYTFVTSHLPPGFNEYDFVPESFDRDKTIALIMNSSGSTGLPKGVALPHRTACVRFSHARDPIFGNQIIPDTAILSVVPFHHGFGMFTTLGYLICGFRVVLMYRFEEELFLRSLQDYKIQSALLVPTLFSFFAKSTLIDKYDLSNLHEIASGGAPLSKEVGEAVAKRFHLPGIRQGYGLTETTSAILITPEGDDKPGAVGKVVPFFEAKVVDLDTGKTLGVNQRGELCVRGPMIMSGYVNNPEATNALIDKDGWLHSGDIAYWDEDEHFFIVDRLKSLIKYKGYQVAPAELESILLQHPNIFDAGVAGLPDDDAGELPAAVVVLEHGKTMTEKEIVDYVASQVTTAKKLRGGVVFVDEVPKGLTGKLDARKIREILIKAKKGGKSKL
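Purified P. pyralis luciferase (10nM final) with 10uM D-luciferin and 10uM ATP (Km levels) in 50mM Tris acetate pH 7.5, 10mM Mg acetate, 0.01% Tween-20, 0.05% BSA; qHTS 6-point titration, ~60 µM downward; luminescence read.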
NPC1 prom act: qHTS Assay for NPC1 Promoter Activators. 320,000 tested, 2.4% active. Huh7 NPC1 promoter luciferase reporter, 24 h. Potency, µM (top dose mostly 9.22 µM), for inactives: top-dose activation, most hits filed as activators. AID 485313, 2010; further: % of control where 0% means no effect; nearly all actives have a fitted effect of over 60% in size
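Stable NPC1-promoter luciferase Huh7 line; cpd (DMSO) 24 h, 37 °C, 5% CO2; Amplite luciferase reagent 10 min RT; luminescence readout. qHTS format.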
KinaseGlo FLuc: Counterscreen for Luciferase (Kinase-Glo TM) Inhibition | 200,000 tested, 0.28% active | Kinase-Glo luciferase, ATP luminescence, 8 min | Potency, µM (titrated, usually from 38.3 µM), for the others: at the highest dose activity change, negative = inhibition, usual class: inhibitors | Luciferin 4-monooxygenase (Photuris pensylvanica), Q27757; further: on the % scale 0 is the no-effect control and ±100 the full control effect; nearly all actives have a fitted effect of over 60% in size
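Kinase-Glo luciferase light output from ATP and luciferin was measured with 10 uM ATP, within the enzyme's linear range. Buffer: 50 mM imidazole pH 7.2, 50 mM KCl, 7 mM MgCl2, 0.01% Tween 20, 0.05% BSA; luminescence read after 8 min at ambient temperature.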
Starred values were filed as active, the others as inactive; ? = inconclusive; / = not tested or not shown; [ ] = another dose, or the depositor's remark. The call rests on the fitted dose curve; in most records, active means well fitted curve in the direction sought with a large enough effect; inconclusive means small, poorly fitted or top-dose-only effect, or another doubt; inactive means no such curve, though single readings can be large; an effect the other way counts as inactive or inconclusive. Potency means the concentration at half of the fitted maximal effect.

SMILES | SMN2 splice up | ELG1 genotox | Rab9 promoter act | FLuc counter | NPC1 prom act | KinaseGlo FLuc
CC(C)c1ccc(/C=C/C(=O)N2CCCCCC2)cc1 | -19% | ? | 1% | 15µM* | 14% | 4%
CCCOC(=O)c1ccc(NC(=O)Cc2cccs2)cc1 | / | ? | ? | 19µM* | ? | /
CN(C(=O)COC(=O)c1ccc(-c2ccc(O)cc2)cc1)C1CCS(=O)(=O)C1 (stereo unspecified) | / | ? | 7% | -2% | 6% | /
CCN(C(=O)CN(C)S(=O)(=O)c1ccc2c(c1)c(=O)n(C)c(=O)n2C)c1ccc(OC)cc1 | -14% | / | / | -3% | / | /
O=C(Nc1cccnc1)c1cc(-c2ccc3c(c2)OCO3)on1 | -11% | ? | 5% | 0.48µM* | 5% | ?
COc1ccccc1N1CCN(CCCNC(=O)c2cnn(-c3cccc(Cl)c3)c2C2CCN(C(=O)OC(C)(C)C)CC2)CC1 | / | / | / | -2% | / | /
O=C(N/N=C/c1cc([N+](=O)[O-])ccc1O)C12CC3CC(CC(C3)C1)C2 | -93% | 5% | -6% | ? | 1% | 3%
O=C(CSc1nnc2n1CCCCC2)Nc1ccc(N2CCOCC2)cc1 | / | 2% | -2% | 17µM* | 1% | /
CCc1ccc(/C=C2/Sc3ccccc3N(CC(=O)NCCCN3CCOCC3)C2=O)cc1 | / | 7% | -2% | 19µM* | -1% | /
COc1cccc(/C=N/Nc2ncnc(Cl)c2N)c1O | / | 13µM* | -24% | 9.5µM* | -15% | -5%
O=C(CSc1nnc(-c2ccco2)n1Cc1ccccc1)c1ccccc1 | 7% | ? | 1.4µM* | 12µM* | 4.5µM* | -2%
Cc1ccc(-c2nnc3ccccc3c2C(=O)Nc2cccc(C(F)(F)F)c2)cc1 | / | / | / | -8% | / | /
CCOC(=O)N1CCN(C(=O)c2cc(COc3cccc(C(F)(F)F)c3)on2)CC1 | / | ? | 2.8µM* | 15µM* | 3.2µM* | /
C=CCn1c(C)cc(C2=NNC(=NCc3ccccc3)SC2)c1C | 13µM* | ? | 2.2µM* | 19µM* | ? | -2%
CCOC(=O)c1[nH]c(C)c(C(=O)O)c1C | -9% | -4% | -4% | 0% | 0% | 2%
Cc1ccccc1OCC(=O)Nc1nnc(-c2ccco2)s1 | / | 2% | -2% | -2% | -1% | /
O=c1c2c3c(sc2n(Cc2ccc(F)cc2Cl)c(=O)n1-c1ccc(Cl)cc1)CCC3 | / | / | / | 0% | / | /
O=C(CSc1ncccc1C(=O)O)c1ccccc1F | 9% | 3% | 20% | ? | 10% | -5%
Cc1cc(NC(=O)CSc2ncc(C(=O)Nc3ccccc3)c(=O)n2C)no1 | / | / | / | -4% | / | /
COc1ccc(/C=N/NC(=O)c2cnccn2)c(OC)c1OC | / | 3% | -1% | 6% | 1% | /
COc1cccc(/C=N/NC(=O)c2cnccn2)c1O | / | 15% | -23% | 15µM* | -23% | /
O=C(Nc1nnc(C2CCCCC2)s1)c1ccc(Br)s1 | 3.2µM* | ? | 1.8µM* | ? | 0.5µM* | 3%
COc1cc2cc3c(N)c(C(=O)NCc4ccco4)sc3nc2cc1OC | / | ? | ? | 11µM* | ? | /
C=CCNC(=O)NC(=O)COC(=O)CCCSc1nc2ccccc2[nH]1 | 19% | -2% | 1% | -6% | 0% | -1%
O=C(O/N=C(\c1ccccc1)c1ccccn1)c1cccc2ccccc12 | 25% | 1% | -1% | ? | -5% | -3%
SMILES | SMN2 splice up | ELG1 genotox | Rab9 promoter act | FLuc counter | NPC1 prom act | KinaseGlo FLuc
COc1ccccc1/C=C/C(=O)NCCc1ccccn1 | / | ? | 2.8µM* | 13µM* | ? | /
Cc1ccc(S(=O)(=O)Nc2cc3c4c(c2)CCN4C(=O)CC3)cc1 | / | 10µM* | 3% | -1% | -8% | /
CCOc1ccc2nc(NC(=O)C(CC)Sc3nc(C)cc(=O)[nH]3)sc2c1 (stereo unspecified) | 36% | ? | ? | 24µM* | 28% | 0%
COc1ccc(N2Cc3cccc(C(=O)Nc4ccc(C(C)C)cc4)c3C2=O)cc1 | ? | / | / | 0.27µM* | / | /
CCOC(=O)c1nc(N2CCN(c3ccc(F)cc3)CC2)c2c(C)noc2n1 | / | / | / | -6% | / | /
CCOC(=O)c1ccc(NC(=S)N(CCN(C)C)Cc2cccs2)cc1 | 3.5µM* | -11% | -1% | -1% | -8% | 7%
CC(C)Nc1cc(C(C)(C)C)nc2c(-c3ccccc3)cnn12 | / | ? | 2.8µM* | 11µM* | ? | /
Cc1nc(-c2ccc(C)c(S(=O)(=O)N3CCC(C(=O)NCc4ccc(F)cc4)CC3)c2)no1 | / | / | / | -6% | / | /
O=C(C1CCCCC1)N(Cc1cccnc1)c1nc2ccc(Cl)cc2s1 | / | / | / | -17% | / | /
CC(=O)c1cccc(NC(=S)NC(=O)c2cccc(Cl)c2)c1 | ? | ? | 3.5µM* | 21µM* | ? | -1%
COc1ccc(-c2cc(C(=O)Nc3ccc(C)c(N)c3)c3ccccc3n2)cc1 | / | 5% | 15% | 5.4µM* | 23% | /
COc1cccc(NC(=O)c2cccc(Cl)c2)c1 | / | 2.1µM* | 2µM* | 3.4µM* | 2.5µM* | /
CCN(CC)CCN1C(=O)C(=O)/C(=C(/O)c2ccc(OC)cc2)C1c1ccco1 (stereo unspecified) | / | 3% | 6% | ? | 15% | /
Cc1ccc(NC(=O)c2c(C)oc3ccc(O)c(CN4CCCCCC4)c23)c(C)c1 | -6% | / | / | 3% | / | /
CCCN(C(=O)CSc1ncnc2sccc12)c1c(N)n(Cc2ccccc2)c(=O)[nH]c1=O | / | 4% | -4% | / | -2% | /
Cc1ccnc(NC(=O)CNC(=O)COc2ccccc2)c1 | / | ? | 7% | 19µM* | 13% | /
CCOC(=O)C1=C(C)NC(=S)NC1c1ccc(OCC(=O)N2CCCCC2)cc1 (stereo unspecified) | / | -5% | 4% | -1% | 0% | /
O=C(NC(=S)Nc1ccccc1Br)c1ccc2c(c1)OCO2 | / | ? | 11% | 9.5µM* | ? | /
COc1cccc(NC(=O)CN(C)C(=O)c2cc(-c3cccc(Br)c3)nc3ccccc23)c1 | / | -25% | 2% | ? | 1% | /
COc1cc2c(cc1OC)C(COc1ccc3c(C)cc(=O)oc3c1)N(C(=O)c1ccccc1F)CC2 (stereo unspecified) | 4% | / | / | 1% | / | /
